Results taken from PubChem BioAssay (Tox21).
Records with an inconclusive call do not appear. Calls of active or inactive are those of the source. Unless noted, calls come from the whole dose curve; as a rule, active = well fitted curve in the direction sought with a large enough effect in the repeat runs; inconclusive = weak or mixed curves; inactive = no such curve, though single readings can be large; an effect the other way counts as inactive or inconclusive.

Experiments:
[1] = qHTS assay for small molecule agonists of the p53 signaling pathway - cell viability (AID 651633; calls by dose curve;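 note: p53RE-bla HCT reporter cells with a stable beta-lactamase p53 reporter; series mostly up to about 83 µM; nearly all actives have a fitted effect of over 30% in size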)
How it was run: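 p53RE-bla cells, seeded at 4,000 per well and rested 5 h at 37 C/5% CO2, received compounds in DMSO for 16 h at 37 C. CellTiter-Glo was then added, and luminescence was read after 30 min at room temperature to gauge cytotoxicity.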

[2] = qHTS assay for small molecules that induce genotoxicity in human embryonic kidney cells expressing luciferase-tagged ATAD5 - cell viability (AID 651634; calls by dose curve; note: nearly all actives have a fitted effect of over 25% in size)
How it was run: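 After 15.5 hr incubation with compound at 37C, 5% CO2, HEK293T ATAD5-luciferase cells received CellTiter-Fluor reagent; fluorescence intensity was quantified following 30 min at 37C.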

[3] = qHTS assay to test for compound auto fluorescence at 590 nm (red) in HepG2 cells (AID 720674)
How it was run: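 Rose Bengal sodium served as the red fluorophore standard. HepG2 monolayers (overnight attachment, MEM with 10% FBS) were exposed to test compounds for 1 hr at 37 C and read at Ex 540/Em 590 nm.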

[4] = qHTS assay to test for compound auto fluorescence at 460 nm (blue) in HEK293 cells (AID 720678)
How it was run: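 HEK293 cells (2,000 per well, medium with 10% dialyzed FBS) attached for 4-5 hr at 37C, then received compound and stood overnight at 37C, 5% CO2. Blue fluorescence was read at Ex/Em 405/460 nm and expressed relative to triamterene.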

[5] = qHTS assay to test for compound auto fluorescence at 590 nm (red) in HEK293 cells (AID 720679)
How it was run: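 HEK293 cells (2,000/well, medium with 10% dialyzed FBS) attached for 4-5 hr at 37C, received 23 nL compound and were incubated overnight at 37C, 5% CO2. Red fluorescence was then read at 540/590nm Ex/Em, referenced to Rose Bengal sodium.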

[6] = qHTS assay to test for compound auto fluorescence at 460 nm (blue) in HEK293 cell free culture (AID 720681)
How it was run: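 Test compounds were pinned into cell-free culture medium (DMEM with 10% FBS) and fluorescence was read directly at Ex/Em 405/460 nm. Signals were expressed as fluorescence equivalents of triamterene, with DMSO vehicle as control.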

[7] = qHTS assay to test for compound auto fluorescence at 535 nm (green) in HEK293 cell free culture (AID 720682)
How it was run: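 Green-label autofluorescence (485 nm excitation, 535 nm emission) measured on compound added to cell-free culture medium (DMEM, 10% FBS). Output is expressed relative to fluorescein.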

[8] = qHTS assay to test for compound auto fluorescence at 590 nm (red) in HEK293 cell free culture (AID 720683)
How it was run: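 Tox21 10K library compounds were pinned into cell-free DMEM with 10% FBS and fluorescence was read at excitation 540 nm. Activity is expressed as Rose Bengal sodium equivalency.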

[9] = qHTS assay to test for compound auto fluorescence at 590 nm (red) in HepG2 cell free culture (AID 720684)
How it was run: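 Ex 540 / Em 590 nm read of compound in cell-free MEM (10% FBS). Rose Bengal sodium reference.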

[10] = qHTS assay to test for compound auto fluorescence at 460 nm (blue) in HepG2 cell free culture (AID 720685)
How it was run: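 Cell-free plates of MEM plus 10% FBS received 23 nL compound or DMSO vehicle; blue-channel (405/460 nm) intensity scored against triamterene as reference fluorophore.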

[11] = qHTS assay to test for compound auto fluorescence at 535 nm (green) in HepG2 cell free culture (AID 720686)
[12] = qHTS assay to test for compound auto fluorescence at 460 nm (blue) in HepG2 cells (AID 720687)
How it was run: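 Cells (2,000/well in MEM with 10% FBS) attached overnight at 37 C, then were exposed to compound or DMSO for 1 hr at 37 C, 5% CO2. Fluorescence read at Ex/Em 405/460 nm, expressed as triamterene-equivalent signal.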

[13] = qHTS assay to identify small molecule antagonists of the glucocorticoid receptor (GR) signaling pathway - cell viability counter screen (AID 720693); note: nearly all actives have a fitted effect of over 55% in size
[14] = qHTS assay to identify small molecule antagonists of the androgen receptor (AR) signaling pathway - cell viability counter screen (AID 743033; note: nearly all actives have a fitted effect of over 45% in size)
[15] = qHTS assay to identify small molecule antagonists of the androgen receptor (AR) signaling pathway using the MDA cell line - cell viability counter screen (AID 743041; note: nearly all actives have a fitted effect of over 45% in size; note: potency is the fitted concentration of half-maximal effect)
How it was run: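 In this qHTS counter assay, fluorescence intensity after CellTiter-Fluor addition indicated viability of MDA-kb2 AR-luc cells given compounds and R1881 for 16 h at 37C.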

[16] = target: Aromatase (Homo sapiens) (UniProt P11511); assay: qHTS assay to identify aromatase inhibitors (AID 743083); note: series mostly up to about 70 µM; nearly all actives have a fitted effect of over 55% in size
Aromatase (Homo sapiens), sequence (P11511 whole entry, looked up): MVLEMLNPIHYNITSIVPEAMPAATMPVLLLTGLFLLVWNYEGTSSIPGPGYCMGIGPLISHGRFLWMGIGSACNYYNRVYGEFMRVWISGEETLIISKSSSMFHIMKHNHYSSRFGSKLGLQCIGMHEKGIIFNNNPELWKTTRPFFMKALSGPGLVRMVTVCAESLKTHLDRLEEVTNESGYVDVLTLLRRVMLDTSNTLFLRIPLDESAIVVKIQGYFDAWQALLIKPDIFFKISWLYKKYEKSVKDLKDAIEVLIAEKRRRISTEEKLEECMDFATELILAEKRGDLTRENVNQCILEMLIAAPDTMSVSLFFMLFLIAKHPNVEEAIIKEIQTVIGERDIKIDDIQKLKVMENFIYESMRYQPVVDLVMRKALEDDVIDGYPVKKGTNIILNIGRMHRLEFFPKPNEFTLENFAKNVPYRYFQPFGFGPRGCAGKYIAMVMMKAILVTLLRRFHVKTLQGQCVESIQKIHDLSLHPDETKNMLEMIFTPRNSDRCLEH

[17] = qHTS assay to identify aromatase inhibitors - cell viability counter screen (AID 743084);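 note: cells stimulated with testosterone during compound exposure; nearly all actives have a fitted effect of over 55% in size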
[18] = qHTS assay to identify small molecule that activate the aryl hydrocarbon receptor (AhR) signaling pathway - cell viability counter screen (AID 743086); note: nearly all actives have a fitted effect of over 45% in size; note: potency is the fitted concentration of half-maximal effect
How it was run: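 HepG2-AhR-luc (HG2L7.5c1) cells, 4000/well, were preincubated 5 h at 37C, exposed to compound in qHTS format for 24 hr at 37C, then given CellTiter-Fluor for 30 min; viability was read as fluorescence in the reporter wells.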

[19] = qHTS assay to identify small molecule phospholipidosis (PLD) inducers (AID 1259344; active = well fitted curve in the direction sought with a large enough effect; an effect the other way counts as inactive or inconclusive)
How it was run: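 After 4 h attachment on collagen I, HepG2 cells were dosed with compound alongside LipidTOX Red, kept 24 h at 37 C, fixed, and imaged for lamellar phospholipid pits.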

[20] = qHTS assay to identify small molecule antagonists of the estrogen receptor alpha (ER-alpha) signaling pathway - cell viability counter screen (AID 743074; calls by dose curve;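 note: HEK293 cells carrying ER-alpha-UAS-bla reporter stimulated with 17beta-estradiol; nearly all actives have a fitted effect of over 45% in size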)
% is set by controls: 0 for no effect and ±100 for the full control effect.

C1CN(P2(N3CC3)=NP(N3CC3)(N3CC3)=NP(N3CC3)(N3CC3)=N2)CCO1 (stereo unspecified)
inactive: Potency [1] | Potency [2] | outcome [3] | Potency [4] | outcome [5] | Potency [6] | Potency [7] | outcome [8] | outcome [9] | Potency [10] | Potency [11] | Potency [12] | Potency [13] | Potency [14] | Potency [15] | Potency [16] | Potency [17] | Potency [18] | PLD induction [19] 0.928% [at 7.66 µM]

C[C@H]1CC[C@]2(NC1)O[C@H]1C[C@H]3[C@@H]4CC[C@H]5C[C@@H](O)CC[C@]5(C)[C@H]4CC[C@]3(C)[C@H]1[C@@H]2C
inactive: Potency [1] | Potency [2] | outcome [3] | Potency [4] | outcome [5] | Potency [6] | Potency [7] | outcome [8] | outcome [9] | Potency [10] | Potency [11] | Potency [12] | Potency [13] | Potency [14] | Potency [15] | Potency [20] | Potency [16] | Potency [17] | Potency [18]

CCN(CC)/[N+]([O-])=N/O
inactive: Potency [1] | outcome [3] | Potency [4] | outcome [5] | Potency [6] | Potency [7] | outcome [8] | Potency [10] | Potency [11] | Potency [12] | Potency [13] | Potency [15] | Potency [20] | Potency [16] | Potency [17] | Potency [18] | Potency [19]

Clc1ccc(Cl)c(Cl)c1Cl
inactive: Potency [16]

COc1cc(C[C@H](C)N)c(OC)cc1C
inactive: Potency [1] | Potency [2] | outcome [3] | Potency [4] | outcome [5] | Potency [6] | Potency [7] | outcome [8] | outcome [9] | Potency [10] | Potency [11] | Potency [12] | Potency [13] | Potency [14] | Potency [20] | Potency [16] | Potency [17] | Potency [18] | Potency [19]

F/C(COc1ccc2c(c1)[nH]c1ccccc12)=C1/CN2CCC1CC2
active: Potency [18] 21.1 µM
inactive: Potency [1] | Potency [2] | outcome [3] | Potency [4] | outcome [5] | Potency [6] | outcome [8] | outcome [9] | Potency [10] | Potency [11] | Potency [12] | Potency [13] | Potency [14] | Potency [15]

O=C1C[C@@H]2OCC=C3CN4CC[C@]56c7ccccc7N1[C@H]5[C@H]2[C@H]3C[C@H]46 (tested in a mixture with another compound)
inactive: Potency [2] | outcome [3] | Potency [4] | outcome [5] | Potency [6] | Potency [7] | outcome [8] | outcome [9] | Potency [10] | Potency [11] | Potency [12] | Potency [13] | Potency [14] | Potency [15] | Potency [20] | Potency [16] | Potency [17] | Potency [18] | Potency [19]

O.O.O.O=C([O-])C(O)C(O)C(=O)[O-].O=C([O-])C(O)C(O)C(=O)[O-].[K+].[K+].[Sb].[Sb] (stereo unspecified)
inactive: outcome [3] | Potency [4] | outcome [5] | Potency [6] | Potency [7] | outcome [8] | outcome [9] | Potency [10] | Potency [11] | Potency [12] | Potency [13] | Potency [20] | Potency [17] | Potency [18] | Potency [19]
active: Potency [15] 18.8 µM

CN1[C@@H]2CC[C@H]1CC(OC(=O)C(CO)c1ccccc1)C2 (stereo partly specified)
inactive: Potency [16]

Cc1c(N)cccc1N
inactive: Potency [16]

CC(C)[C@@]1(NC(=O)[C@@H]2C[C@@H]3c4cccc5[nH]cc(c45)C[C@H]3N(C)C2)O[C@@]2(O)[C@@H]3CCCN3C(=O)[C@H](Cc3ccccc3)N2C1=O
inactive: Potency [1] | outcome [3] | Potency [4] | outcome [5] | Potency [6] | Potency [7] | outcome [8] | Potency [10] | Potency [11] | Potency [12] | Potency [13] | Potency [14] | Potency [15] | Potency [20] | Potency [16] | Potency [17]

Clc1cc(Cl)c(Cl)cc1Cl
inactive: Potency [16]

CN1[C@@H]2CC[C@H]1CC(OC1c3ccccc3CCc3ccccc31)C2 (stereo partly specified)
inactive: Potency [1] | Potency [2] | outcome [3] | Potency [4] | outcome [5] | Potency [6] | Potency [7] | outcome [8] | outcome [9] | Potency [10] | Potency [11] | Potency [12] | Potency [13] | Potency [14] | Potency [15] | Potency [20] | Potency [16] | Potency [17] | Potency [18]

CCN(CC)CCO[C@H]1CC[C@@]2(C)C(=CC[C@@H]3[C@@H]2CC[C@]2(C)C(=O)CC[C@@H]32)C1
inactive: Potency [1] | Potency [2] | outcome [3] | Potency [4] | outcome [5] | Potency [6] | Potency [7] | outcome [8] | outcome [9] | Potency [10] | Potency [11] | Potency [13] | Potency [14] | Potency [15] | Potency [16] | Potency [17] | Potency [18]

COc1cc([C@@H]2c3cc4c(cc3[C@H](O)[C@H]3COC(=O)[C@H]23)OCO4)cc(OC)c1OC
inactive: Potency [16]
